In all, about 320,000 compounds went through this assay and about 22,000 (6.9%) were called active. Another 27% or so got no clear call; they are omitted. Calls follow the shape of the dose curve; as a rule, active = well fitted inhibition curve with a large enough effect; inconclusive = small, poorly fitted or top-dose-only effect, or another doubt; inactive = no such curve, though single readings can be large or run the other way. The full list was thinned out, with actives kept by preference.
assay: Primary qHTS for delayed death inhibitors of the malarial parasite plastid, 96 hour incubation; conditions: P. falciparum luciferase reporter growth; series mostly up to 28.7 µM; activity change, negative = inhibition: at the top concentration
Method in brief: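 Readout is luminescence from an integrated firefly luciferase in P. falciparum. Red cells, 2% hematocrit and 0.05% parasitemia final, were cultured with compound through two parasite generations (96 hours) at 37 C, 5% CO2.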
% is scaled to controls: 0 for no effect and ±100 for the full control effect; potency is read from the fitted curve at half-maximal effect.

Row | SMILES | activity change, negative = inhibition | Potency
1 | Cc1cccn2c(=O)c(C=O)c(Nc3ccc(S(N)(=O)=O)cc3)nc12 | – | 5.86 µM (active)
2 | C=CCn1c(SCC(=O)NC(=O)Cc2ccccc2)nc2ccccc2c1=O | 3.17% (inactive) | –
3 | O=c1[nH]c(SCc2cccc(F)c2)nc2ccccc12 | -15.5% (inactive) | –
4 | O=C(Nn1cnc2ccccc2c1=O)c1ccccc1 | 12.2% (inactive) | –
5 | COc1ccc(OC)c(NC(=O)CN(C)CCOc2ccc(Br)cc2)c1 | -21.8% (inactive) | –
6 | O=C(CN1CCC(O)(c2ccccc2)CC1)Nc1ccc2c(c1)OCCO2 | 22.7% (inactive) | –
7 | COc1cc(CN2CCC(n3nccc3NC(=O)CCCc3ccccc3)CC2)ccc1O | 15.5% (inactive) | –
8 | NS(=O)(=O)c1ccc2nc(NC(=O)C3=COCCO3)sc2c1 | 6.79% (inactive) | –
9 | O=S(=O)(c1ccccc1)c1nc(-c2ccccc2)oc1NCCCN1CCOCC1 | -3.97% (inactive) | –
10 | CCOC(=O)C1=C(C)Nc2nc3ccccc3n2C1c1cccs1 (stereo unspecified) | -13.8% (inactive) | –
11 | C=CCn1c(=NC(=O)c2ccc(S(=O)(=O)N3CCCC3)cc2)sc2cc(NC(C)=O)ccc21 | – | 0.928 µM (active)
12 | CCOC(=O)c1ccccc1NS(=O)(=O)c1c(C)nc2sccn2c1=O | – | 14.7 µM (active)
13 | CCCCN(CCCC)CCNC(=O)CN1C(=O)COc2ccc(S(=O)(=O)N3CCOCC3)cc21 | -0.253% (inactive) | –
14 | COc1ccc(NS(=O)(=O)c2ccc(NC(C)=O)cc2)cc1OC | 0.482% (inactive) | –
15 | CCOc1ccc(N(CC)S(=O)(=O)c2cccc3nsnc23)cc1 | – | 6.57 µM (active)
16 | Cc1ccc(NC(=O)c2cnc(SCC(=O)NCC3CCCO3)n(C)c2=O)cc1 (stereo unspecified) | 38% (inactive) | –
17 | O=C(CCS(=O)(=O)c1ccc2c(c1)NC(=O)CS2)NCc1ccccc1Cl | 11.6% (inactive) | –
18 | Nc1nc(SCC(=O)Nc2ccc(Cl)cc2C(F)(F)F)n[nH]1 | 14.2% (inactive) | –
19 | CC1CN(C(=S)Nc2ccc(S(N)(=O)=O)cc2)CC(C)O1 (stereo unspecified) | 3.43% (inactive) | –
20 | COc1cccc(C(=O)OCC(=O)c2[nH]c(C)c(C(C)=O)c2C)c1 | 13.9% (inactive) | –
21 | COc1ccc(-c2[nH]nc3c2C(c2ccncc2)C(C#N)=C(N)O3)cc1 (stereo unspecified) | – | 4.65 µM (active)
22 | O=C(Nc1ccc(C(=O)O)cc1)/C(=C\c1ccccc1)NC(=O)c1ccc(Br)cc1 | 52.1% (inactive) | –

Row | SMILES | activity change, negative = inhibition | Potency
23 | CC1=NNC(=O)C1CC(=O)N/N=C/c1ccncc1 (stereo unspecified) | 31.8% (inactive) | –
24 | COc1ccc(/C=N/NC(=O)C2CC2)c(OC)c1OC | 103% (inactive) | –
25 | CCOc1ccc(C(=O)NC2CCN(C(=O)Nc3ccccc3OC)CC2)cc1 | -12.6% (inactive) | –
26 | Cn1c(SCC(=O)Nc2nccs2)nnc1-c1cccnc1 | 1.62% (inactive) | –
27 | CCS(=O)(=O)C1=NSC2=NC(=O)/C(=C\c3ccc(OS(=O)(=O)c4ccccc4)cc3)C(=N)N21 | -0.896% (inactive) | –
28 | O=C(O)c1ccc(S(=O)(=O)N2CCOCC2)o1 | 32.6% (inactive) | –
29 | Cc1n[nH]c(=O)c2c(NC(=O)COC(=O)c3ncc(Cl)c(Cl)c3Cl)oc(C)c12 | 22% (inactive) | –
30 | Cc1ccc(-n2ncc3c(=O)n(-c4ccc(C)c(C)c4)c(-c4ccco4)nc32)cc1 | – | 9.28 µM (active)
31 | COc1cc(C(=O)NCC(=O)N2CC=C(c3ccccc3)CC2)cc(OC)c1OC | -7.67% (inactive) | –
32 | OCC(CO)NC1C[C@](O)(CO)[C@@H](O)[C@H](O)[C@H]1O (stereo partly specified) | 14.3% (inactive) | –
33 | CN=C1S/C(=C\c2c(OC)cc(OC)cc2OC)C(=O)N1C | 14.8% (inactive) | –
34 | S=C(NCC1COc2ccccc2O1)Nc1ccc(Br)cc1 (stereo unspecified) | -2.67% (inactive) | –
35 | Cc1c(NC(=O)Nc2ccccc2)cccc1[N+](=O)[O-] | 27.6% (inactive) | –
36 | O=C(O)/C=C/c1cn(Cc2ccccc2)nc1-c1cccs1 | 2.18% (inactive) | –
37 | COc1cc(OC)nc(N/N=C(\c2ccccc2)c2ccncc2)n1 | – | 5.22 µM (active)
38 | O=S(=O)(NCc1cccnc1)c1ccc(Br)s1 | -3.44% (inactive) | –
39 | Cc1ccc(C(=O)NCCNC(=O)c2cnccn2)cc1 | 0.273% (inactive) | –
40 | CC1CCN(C2=NC(=O)/C(=C/c3cn[nH]c3-c3ccccc3)S2)CC1 | – | 13.1 µM (active)
41 | O=C(Nc1ccccc1C(=O)Nc1ccncc1)c1ccc([N+](=O)[O-])cc1 | 32.1% (inactive) | –
42 | Cn1ccc(=NC=C(C#N)C#N)c2ccccc21 | 27.4% (inactive) | –
43 | CN(C)C(=O)c1ccc(NC(=O)COC(=O)c2cc3c(s2)CCCCC3)cc1 | -11.1% (inactive) | –
44 | CCOc1ccccc1C1CC(c2cccc(NS(C)(=O)=O)c2)=NN1C(=O)c1ccccc1 (stereo unspecified) | – | 13.1 µM (active)

Row | SMILES | activity change, negative = inhibition | Potency
45 | O=C(COC(=O)CCc1ccc(S(=O)(=O)N2CCOCC2)cc1)Nc1cccc(Cl)c1 | 1.04% (inactive) | –
46 | Cc1c(C(C)(C)O)[nH]c2ccc(C#N)cc12 | 108% (inactive) | –
47 | NC(=O)C1CCN(CC(O)CSc2ccc(F)cc2)CC1 (stereo unspecified) | 26.9% (inactive) | –
48 | Cc1ccc(NC(=O)Cc2nc(COC(=O)C(C)NS(=O)(=O)c3ccc(C)cc3)cs2)cc1 (stereo unspecified) | 21.2% (inactive) | –
49 | O=C(CNc1ccc(F)cc1F)NC(=O)NCc1ccco1 | 11.3% (inactive) | –
50 | CCOc1ccc(S(=O)(=O)NCCC(=O)NCC(C)(C)N2CCOCC2)cc1 | 20.6% (inactive) | –
51 | Cc1nc(N)sc1N=Nc1c(C)n(C)n(-c2ccccc2)c1=O | 22.2% (inactive) | –
52 | N#Cc1cc([N+](=O)[O-])ccc1NCC1CCCO1 (stereo unspecified) | -0.513% (inactive) | –
53 | CC(=O)c1ccc(NC(=O)C2CCCN2S(=O)(=O)c2cccs2)cc1 (stereo unspecified) | 13.5% (inactive) | –
54 | O=C(CCc1ccccc1)Nc1ccnn1C1CCN(Cc2ccc(OCCO)cc2)CC1 | 15.8% (inactive) | –
55 | CCCOc1ccc(Cn2ccnc2)cc1[N+](=O)[O-] | 0% (inactive) | –
56 | Cc1cc(NC(=O)CN2CCC(O)(c3cccc(F)c3)CC2)no1 | 0% (inactive) | –
57 | O=C(Cc1cccs1)Nc1ccc([N+](=O)[O-])cc1 | -5.05% (inactive) | –
58 | Cc1n[nH]c(=O)c2c(NC(=O)CSc3ccccc3F)oc(C)c12 | 49.4% (inactive) | –
59 | Cc1ccc(OCCCC(=O)Nc2ccc3c(c2)OCCO3)cc1 | 37.2% (inactive) | –
60 | CCOC(=O)C1CCN(c2ncnc3c2oc2ccc(Br)cc23)CC1 | – | 13.1 µM (active)
61 | O=C(OCCN=C1NS(=O)(=O)c2ccccc21)c1cccc([N+](=O)[O-])c1 | 48.1% (inactive) | –
62 | COCCNc1ncnc2c1nc1n2CCCC1 | 16.5% (inactive) | –
63 | COC(=O)c1cc(N2CCNCC2)nc2ccccc12 | 16.4% (inactive) | –
64 | CCOc1ccc(NC(=O)CC(Cc2ccc(Cl)cc2)C(=O)O)cc1 (stereo unspecified) | -6.41% (inactive) | –
65 | CCOCCCNc1c(CC)c(C)c(C#N)c2nc3ccccc3n12 | -16.7% (inactive) | –
66 | CC(C)[C@@H]1COC(c2cccc(C3=N[C@H](C(C)C)CO3)c2)=N1 | 9.17% (inactive) | –

Row | SMILES | activity change, negative = inhibition | Potency
67 | Cc1ccc(S(=O)(=O)NCC2CCC(C(=O)N3CCOCC3)CC2)cc1 (stereo unspecified) | 5.81% (inactive) | –
68 | O=Cc1cn(Cc2ccccc2)nc1-c1cccnc1 | 10.1% (inactive) | –
69 | Cc1cc(C)c2c(-n3cccc3)c(NC(=O)OCc3ccccc3)sc2n1 | – | 13.1 µM (active)
70 | CC1(c2ccc(Cl)cc2Cl)NC(=O)N(CC(=O)Nc2cccnc2Cl)C1=O (stereo unspecified) | -14.1% (inactive) | –
71 | COc1ccc(NC(=O)C(CC(C)C)NC(=O)C2CCC(C)CC2)cc1 (stereo unspecified) | -1.4% (inactive) | –
72 | O=C(Cc1ccc(F)cc1)N/N=C/c1ccc2c(c1)OCO2 | 94.1% (inactive) | –
73 | CC(C)C[C@H](NC(=O)C1CCC(CNC(=O)[C@@H]2CCCN2C(=O)OC(C)(C)C)CC1)C(=O)O (stereo partly specified) | 2.05% (inactive) | –
74 | Cc1nn(CCOc2ccc(Br)cc2)c(C)c1[N+](=O)[O-] | – | 13.1 µM (active)
75 | O=C(Nc1cccc(-c2cccc(Cl)c2)c1)C1CCN(C2CCC2)CC1 | – | 10.4 µM (active)
76 | Cc1c(Cl)cccc1NC(=O)NCCCN1CCCC1=O | -15.2% (inactive) | –
77 | CSc1c(SCc2ccccc2)cnn(Cc2ccccc2)c1=O | – | 9.28 µM (active)
78 | O=C(Nc1ccc(N2CCOCC2)c(Cl)c1)c1ccc(S(=O)(=O)N2CCOCC2)cc1 | 6.03% (inactive) | –
79 | O=C(Nc1ccccn1)C1CCN(S(=O)(=O)c2ccc3c(c2)OCCO3)CC1 | – | inactive
80 | CCOc1ccc2[nH]c(=O)c(CN(CCCO)S(=O)(=O)c3ccc(F)cc3)cc2c1 | 22.7% (inactive) | –
81 | Cc1cccn2c(=O)c3cc(C(=O)NC4CCCCC4)sc3nc12 | -22.1% (inactive) | –
82 | CC(C)C(=O)Nc1ccc2c(c1)oc1ccccc12 | -9.01% (inactive) | –
83 | O=C(CC(=O)N/N=C\c1ccc(F)cc1)NCCc1ccccc1 | 2.04% (inactive) | –
84 | CCOc1ccccc1CN1CCN(C2CCC2)CC1CCO (stereo unspecified) | -8.22% (inactive) | –
85 | CCC(=O)c1ccc(OCC(=O)Nc2ccc(N3CCCCC3)cc2)cc1 | -24.7% (inactive) | –
86 | N#Cc1c(Cl)nc(-c2cccnc2)nc1-c1ccccc1 | 5.64% (inactive) | –
87 | COc1ccc(/C=C2\SC(=S)N(CCC(=O)Nc3ccccn3)C2=O)cc1OC | 79.2% (inactive) | –
88 | CN(c1cccc(NC(=O)Nc2ccc(Cl)cc2)c1)S(C)(=O)=O | 0% (inactive) | –

Row | SMILES | activity change, negative = inhibition | Potency
89 | Fc1ccccc1C(c1nnnn1Cc1ccc2c(c1)OCO2)N1CCN(Cc2ccccc2)CC1 (stereo unspecified) | – | 1.85 µM (active)
90 | Cc1ccc(C(=O)NC2CCCC(C)C2C)cc1S(=O)(=O)N1CCCCC1 (stereo unspecified) | – | 14.7 µM (active)
91 | O=C(/C=C/c1ccccc1Cl)Nc1ccc(S(=O)(=O)Nc2ncccn2)cc1 | 5.65% (inactive) | –
92 | CC[C@H]1CN2CCc3cc(OC)c(OC)cc3[C@@H]2C[C@@H]1C[C@H]1NCCc2cc(OC)c(OC)cc21 | – | 0.0738 µM (active)
93 | COc1ccc(S(=O)(=O)N(C)CC(=O)NCCCN2CCOCC2)cc1Cl | 28.2% (inactive) | –
94 | CC(=O)O[C@]1(C(C)=O)CC[C@H]2[C@@H]3C=C(C)C4=CC(=O)CC[C@]4(C)[C@H]3CC[C@@]21C | – | 11.7 µM (active)
95 | Cc1cccc(OCC(=O)NCCNC(=O)c2cccnc2)c1 | -11.1% (inactive) | –
96 | O=C(NCC1CCCO1)/C(=C/c1ccc(Cl)cc1)NC(=O)c1ccccc1 (stereo unspecified) | -28.1% (inactive) | –
97 | CCN1CCN(Cc2nc3c(c(=O)n(C)c(=O)n3C)n2CC(=O)c2ccccc2)CC1 | -12% (inactive) | –
98 | C=CCN1C(=O)C2(OCCCO2)c2cccc(Cl)c21 | -23.1% (inactive) | –
99 | Oc1ccc(-c2cccc(-c3ccc(O)cc3)c2)cc1 | 40.9% (inactive) | –
100 | O=C(Cc1ccccc1)Nc1cccc(NC(=O)c2ccccc2)c1 | 127% (inactive) | –
101 | Cc1cccc(N2C(=O)N3[C@H](c4ccc(F)cc4)[C@@H]4C(=O)N(C5CCCCC5)C(=O)[C@@H]4[C@]3(Cc3ccccc3)C2=O)c1 | – | 13.1 µM (active)
102 | CCN1C(=O)[C@@H]2[C@@H](c3ccc(-c4cccc(Cl)c4)cc3)N3CCC[C@@]3(C(=O)OC)[C@@H]2C1=O | – | 8.28 µM (active)
103 | CCCCN1C(=O)c2ccc(C(=O)Nc3ccc(S(=O)(=O)N(C)C)cc3)cc2C1=O | 22.6% (inactive) | –
104 | O=C(CCc1ccc(S(=O)(=O)N2CCOCC2)cc1)Nc1ccc2ccccc2c1 | – | 5.22 µM (active)
105 | CSc1ccccc1NC(=O)c1cc(Cl)sc1Cl | -2.6% (inactive) | –
106 | NC(=O)c1oc2ccccc2c1NC(=O)CS(=O)(=O)c1ccccc1 | 6.28% (inactive) | –

Source: PubChem BioAssay AID504834 (National Center for Advancing Translational Sciences (NCATS), 2011)
